Measured values: the supplement of paper PMC6555819

Legend:
Assay in all cases: PBM binding z-score (relative to random genomic background probes); higher = stronger binding; sequences stand for … in GC…GCGATTGACAGCGTAGAATGAAGG
[1] = tested on: FXR:RXRa (NR concentration 270 nM, RXRa partner concentration 90 nM)
Method in brief: (§1)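 Ligand-free nuclear receptor dimers were bound for 1 h to custom Agilent 4×180K protein-binding microarrays. Detection used antibodies against each partner (one per run). Binding z-scores rest on regression-normalized fluorescence, with random background probes as the reference.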

[2] = tested on: LXRa:RXRa (NR concentration 270 nM, RXRa partner concentration 90 nM)
Method in brief: as §1

[3] = tested on: LXRa homodimer (NR concentration 270 nM)
Method in brief: as §1

[4] = tested on: LXRb:RXRa (NR concentration 270 nM, RXRa partner concentration 90 nM)
Method in brief: as §1

[5] = tested on: LXRb homodimer (NR concentration 270 nM)
Method in brief: as §1

[6] = tested on: PPARa:RXRa (NR concentration 270 nM, RXRa partner concentration 90 nM)
Method in brief: as §1

[7] = tested on: PPARg:RXRa (NR concentration 180 nM, RXRa partner concentration 90 nM)
Method in brief: as §1

[8] = tested on: PPARg:RXRa 270nM:90nM, anti-RXR (NR concentration 270 nM, RXRa partner concentration 90 nM)
Method in brief: as §1

[9] = tested on: PPARg:RXRa 30nM:10nM, anti-RXR (NR concentration 30 nM, RXRa partner concentration 10 nM)
Method in brief: as §1

[10] = tested on: PPARg:RXRa 90nM:30nM, anti-RXR (NR concentration 90 nM, RXRa partner concentration 30 nM)
Method in brief: as §1

[11] = tested on: PPARg:RXRa DBDmut IVT, anti-RXR (DBD mutation: RXRa K156A/R161A, NR concentration 270 nM, RXRa partner concentration 90 nM)
Method in brief: as §1

[12] = tested on: PPARg:RXRa IVT, anti-PPARg (NR concentration 270 nM, RXRa partner concentration 90 nM)
Method in brief: as §1

[13] = tested on: PPARg DBDmut:RXRa IVT, anti-PPARg (DBD mutation: PPARg1 K132A/R137A, NR concentration 270 nM, RXRa partner concentration 90 nM)
Method in brief: as §1

[14] = tested on: PPARg DBDmut IVT, anti-PPARg (DBD mutation: PPARg1 K132A/R137A, NR concentration 270 nM)
Method in brief: as §1

[15] = tested on: PPARg homodimer (NR concentration 180 nM)
Method in brief: as §1

[16] = tested on: PXR:RXRa (NR concentration 270 nM, RXRa partner concentration 90 nM)
Method in brief: as §1

[17] = tested on: PXR homodimer (NR concentration 270 nM)
Method in brief: as §1

[18] = tested on: RARa:RXR (NR concentration 270 nM, RXRa partner concentration 90 nM)
Method in brief: as §1

[19] = tested on: RARa homodimer (NR concentration 270 nM)
Method in brief: as §1

[20] = tested on: RARb:RXRa (NR concentration 270 nM, RXRa partner concentration 90 nM)
Method in brief: as §1

Row | Sequence | PBM binding z-score [1] | PBM binding z-score [2] | PBM binding z-score [3] | PBM binding z-score [4] | PBM binding z-score [5] | PBM binding z-score [6] | PBM binding z-score [7] | PBM binding z-score [8] | PBM binding z-score [9] | PBM binding z-score [10] | PBM binding z-score [11] | PBM binding z-score [12] | PBM binding z-score [13] | PBM binding z-score [14] | PBM binding z-score [15] | PBM binding z-score [16] | PBM binding z-score [17] | PBM binding z-score [18] | PBM binding z-score [19] | PBM binding z-score [20]
1 | TGTCAAAGTTCAAAGGTAACCTAAGTATCCACAC | 7.3 | 6.43 | 4.99 | 5.02 | 2.06 | 6.03 | 8.74 | 7.74 | 5.57 | 7.47 | 0.886 | 4.82 | 1.02 | 0.289 | 3 | 5.7 | 4.14 | 6.39 | 1.28 | 5.09
2 | TAGCCTAGGTCATTCAAGGGCCAGTATAGAAAGC | 4.72 | 3.99 | 0.681 | 2.5 | 0.527 | 3.79 | 1.97 | 2.25 | 0.523 | 1.88 | 1.4 | 2.93 | 0.0741 | 0.0632 | 1.31 | 2.5 | 0.325 | 2.93 | 0.561 | 3.9
3 | GATACAGGGTCCAGGCCAGAGTACGCGTATTGAT | -0.251 | -0.534 | -0.485 | -0.738 | -0.692 | -0.292 | 0.664 | -0.347 | -0.488 | -0.478 | -0.66 | -0.0913 | -0.12 | -0.0353 | 0.34 | -0.441 | -0.03 | -0.412 | -0.345 | 0.355
4 | ACTAGCAGGCCAACTTTGGGTCACTCAAACAAAG | 0.261 | 0.66 | 0.362 | 0.931 | -0.445 | 1.53 | 0.543 | 0.901 | -0.236 | 0.471 | 1.25 | 1.4 | 0.153 | -0.0474 | 0.721 | 0.676 | -0.281 | 1.52 | -0.417 | 1.74
5 | ACTCGGAGGACACAGGTCAGAGCTACGCCAGTGA | 1.4 | 1.18 | 0.294 | 0.96 | -0.518 | 2.18 | 2.85 | 3.06 | 1.09 | 2.71 | 0.556 | 1.45 | -0.673 | 0.431 | 1.35 | 1.09 | -0.155 | 1.8 | 0.347 | 2.89
6 | TCAGACAGGTGAAGGTAACTCGGGTACGCAGTCG | 1.07 | 2.93 | 0.00206 | 1.44 | -0.167 | 1.46 | 0.656 | 2.33 | 3.89 | 3.22 | 2.75 | 1.56 | -0.468 | -0.323 | 0.71 | 0.846 | 0.151 | 0.795 | 0.419 | 1.46
7 | CATACTGGGCCATCAGGTCATTGATATCAACGTT | 1.86 | 1.46 | 1.4 | 1.75 | 0.36 | 2.86 | 2.91 | 3.57 | 1.42 | 2.43 | 4.24 | 4.71 | 0.816 | 1.18 | 1.3 | 1.99 | 0.876 | 2.16 | 0.345 | 2.25
8 | CCGAGTAGGTTATGGGACATTCAGGCAACGGTGA | 0.111 | 0.356 | 0.00939 | 0.277 | 0.141 | 0.923 | 1.53 | 2.35 | 0.542 | 1.74 | 3.53 | 2.6 | -0.291 | -0.241 | 1.11 | -0.0515 | 0.264 | 0.315 | 0.595 | 0.813
9 | CGTCAAAGTTCAACTAAGGTGACGTAAAGCACGC | 7.03 | 6.44 | 4.17 | 4.04 | 2.05 | 5.05 | 5.01 | 5.86 | 2.52 | 4.48 | 0.538 | 2.53 | -0.0247 | 0.457 | 4.07 | 5.89 | 4.65 | 4.4 | 1.76 | 5.17
10 | ATCGAAAGGTCGACGAGGTGAGTATCCACCGTTT | 3.97 | 3.28 | -0.0498 | 2.63 | 0.248 | 4.28 | 2.41 | 3.45 | 0.781 | 2.21 | 0.709 | 1.86 | 0.578 | 0.779 | 1.21 | 2.78 | 0.403 | 3.19 | 0.424 | 3.84
11 | ATATGTAGGTTAAGAGTCATTCAGGTTGGTTCGC | 0.855 | 1.47 | 0.703 | 1.18 | 0.774 | 4.58 | 8.36 | 7.68 | 6.62 | 8.28 | 7.43 | 7.13 | 1.39 | 1.44 | 2 | 1.5 | 0.614 | 1.5 | 1.72 | 1.42
12 | ATCTCTAGGTAAAGTTCAGTAAAAGATCGATAGA | 1.06 | 1.77 | 1.7 | 1.29 | 0.992 | 2.18 | 2.91 | 4.22 | 2.52 | 4.14 | 2.04 | 2.45 | 1.82 | 0.984 | 2.05 | 2.07 | 2.09 | 1.42 | 2.26 | 2.82
13 | GGAACGACGGCATTCGAGTTGATAGCATGGCGAT | -0.557 | -0.773 | -0.583 | -0.948 | -1.04 | -0.735 | 0.532 | -0.612 | -0.766 | -0.917 | -0.236 | -0.897 | -0.871 | -0.489 | -1.13 | -0.589 | -0.529 | -0.766 | -0.761 | -1.24
14 | TAACCTAGGTCAGATCGGGCCAGTATACGCTATA | 2.84 | 2.52 | 0.693 | 1.64 | 0.561 | 2.29 | 1.87 | 2.06 | 0.906 | 1.62 | 1.82 | 3.4 | 0.884 | -0.00517 | 1.09 | 1.54 | -0.137 | 1.38 | -0.0765 | 3.32
